Shiga inhibitor – A qHTS for Small Molecule Inhibitors of Shiga Toxin; Vero cells, Shiga toxin protein synthesis inhibition reporter; AID 2315, 2010; inhibition, % at 38.7 µM; 290,000 compounds, 9.2% hits; in the data active = inhibition mostly above about 28%, no sharp cut-off; inactive = mostly below about 43%
HCMV antiviral – qHTS Assay for inhibitors of the human cytomegalovirus (HCMV); HFF cells, HCMV-luciferase reporter, 72 h; active compounds read low; activity change, negative = inhibition, % at 57.5 µM; 410,000 compounds, 4.5% hits; AID 1259415, 2018; in the data active = activity change below about -60%; inconclusive = no clear call, values can overlap the other calls; inactive = above about -39%
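Two compound doses tested in HFFs infected with HCMV-luciferase, MOI 1 PFU/cell, 72 h at 37C. Lysate luminescence read with OneGlo; data normalized against buffer-only and 10uM Salinomycin inhibitor controls.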
Cycloheximide cs – Cycloheximide Counterscreen for Small Molecule Inhibitors of Shiga Toxin; cell reporter, cycloheximide protein synthesis inhibition counterscreen; max response, %; 300,000 compounds, 12% hits; in the data active = max response mostly above about 13%, no sharp cut-off; inactive = mostly below about 14%; also: read at 38.3 µM for the half of the compounds with a filed dose
Pf growth 48h – Primary qHTS for delayed death inhibitors of the malarial parasite plastid, 48 hour incubation; P. falciparum luciferase growth in erythrocytes, 48 h; Potency, µM (series often up to 28.7 µM), actives largely listed as inhibitors; 310,000 compounds, 5.9% hits
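First compound was added to culture medium, then infected red cells at 0.1% parasitemia and 2% hematocrit (final). After incubation at 37 C under 5% CO2, luciferase detection reagent was dispensed and light output recorded.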
Pf growth 96h – Primary qHTS for delayed death inhibitors of the malarial parasite plastid, 96 hour incubation; P. falciparum luciferase reporter growth, 96 h; Potency, µM (highest dose often 28.7 µM), hits mostly inhibitors; 320,000 compounds, 6.9% hits
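Readout is luminescence from an integrated firefly luciferase in P. falciparum. Red cells, 2% hematocrit and 0.05% parasitemia final, were cultured with compound through two parasite generations (96 hours) at 37 C, 5% CO2.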
Numbers stand for hits; – = inactive; ? = inconclusive; · = no result shown; + = active, no number; [ ] = dose if it differs, or a comment. Most compounds without a hit are left out; they make up all but 20% or so of the library. Unless noted, calls follow the shape of the dose curve; as a rule, active = well fitted inhibition curve with a large enough effect; inconclusive = small, poorly fitted or top-dose-only effect, or another doubt; inactive = no such curve, though single readings can be large or run the other way.

SMILES	Shiga inhibitor	HCMV antiviral	Cycloheximide cs	Pf growth 48h	Pf growth 96h
COc1ccc(C2C(CC(=O)O)=C(Nc3ccccc3)C(=O)N2c2ccccc2)cc1 (configuration not stated)	–	–	36.9	–	–
O=c1nc2sc3ccccc3n2c(=O)n1-c1cccc(Cl)c1	–	·	–	–	·
CCCCC(CC)C(=O)Nc1cc(C(=O)NCc2ccc(C)cc2)ccc1N1CCC2(CC1)CC(c1cccc(Br)c1)=NO2 (configuration not stated)	·	–	·	2.3µM	2.1µM
c1ccc(Nc2ccccc2)cc1	·	–	·	–	–
O=C1CCn2nc(-c3ccc(Cl)cc3)cc2N1	78.7	–	44.2	–	?
CC(Cc1ccccc1)NC(=O)c1ccc([N+](=O)[O-])cc1 (configuration not stated)	60.7	–	30.0	–	?
c1ccc(-c2csc(Nc3ccc4c(c3)OCCO4)n2)cc1	97	–	54	–	–
CCOC(=O)C(C)On1c(-c2ccccc2)nc2ccc([N+](=O)[O-])cc21 (configuration not stated)	50	–	35	–	·
CC(C)C[C@@H](CSc1ccccc1)N1CCN(CC(C)C)CCC1=O	47	–	35	?	?
O=C(Nc1ccc2c(c1)OCO2)c1ccc(CO)cc1	·	–	·	–	–
Cc1cccc(NC(=O)c2ccc(S(=O)(=O)C(F)F)cc2)c1C	–	–	16	–	–
CCCN(CC1CC1)C(=O)CCc1nnc(CCc2c[nH]c3ccccc23)o1	–	–	–	?	?
CCCc1cc2c(=O)c(-c3ccccn3)coc2cc1OC	90	?	44	–	–
COc1cccc(N2CCN(C(=O)C3CCN(S(=O)(=O)c4cccc5nonc45)CC3)CC2)c1	·	–	·	·	·
Fc1ccccc1Cn1c(-c2ccccc2)nc2ccccc21	·	-61	·	·	·
Cc1ccc(/C(C#N)=C\c2ccc(N3CCOCC3)o2)cc1	133	–	88	?	–
O=c1ccc(-c2nc3ccccc3n2Cc2ccc(Cl)cc2)c[nH]1	–	–	–	5.9µM	9.3µM
CCc1ccc(CNC(=O)Cn2nc(C)n3c(cc4cc(C)ccc43)c2=O)cc1	·	–	·	·	·
C[C@H](CO)N1C[C@H](C)[C@H](CN(C)Cc2cccc(C(F)(F)F)c2)OCc2ccccc2-c2c(n(C)c3ccccc23)C1=O	·	–	·	·	·
NC(=O)C1CCN(C2=C(Cl)C(=O)c3ccccc3C2=O)CC1	–	–	–	?	?
CCOn1c(=O)c(-c2cccs2)[n+]([O-])c2ccccc21	–	–	–	·	–
COc1ccc(NC(=O)CN(C)C(=O)c2cccc(S(=O)(=O)Nc3ccc(OC)cc3)c2)cc1	·	–	·	?	–
CCN1C(=Nc2ccc(Cl)cc2)SC/C1=C\C(=O)OC	–	–	22	–	?
O=C(Cn1c(=O)oc2cc(S(=O)(=O)N3CCCC3)ccc21)NCc1ccc(Cl)cc1	·	–	·	·	·
CCOC(=O)c1c(C)n(C)c2ccc(OCC(O)Cn3c(C)nc4ccccc43)cc12 (configuration not stated)	–	-60	–	10µM	·
SMILES	Shiga inhibitor	HCMV antiviral	Cycloheximide cs	Pf growth 48h	Pf growth 96h
CCOC(=O)c1[nH]c(C)c(CCC(=O)Nc2cc(Cl)ccc2C)c1C	·	–	·	·	·
O=C(O)COn1c(-c2ccccc2)nc2ccc([N+](=O)[O-])cc21	49	–	25	–	–
Cc1cc(C)nc(Nc2ncc(O)n2-c2ccc(Br)cc2)n1	–	–	–	–	–
CC(C)(C)c1ccc(C(=O)NN2C(=O)CSC2=S)cc1	–	–	–	–	–
CC(=O)Nc1ccc(NC(=O)c2c(C)c(-c3ccccc3)nc3ccccc23)cc1	·	–	·	·	·
CN1CCN(C(=S)c2ccc(-c3cccc(Cl)c3Cl)o2)CC1	+	–	40	–	–
COc1cc2cc(CN(CCc3ccccc3C)C(=S)NCCCN(C)C)c(=O)[nH]c2cc1OC	–	–	–	13.1µM	?
O=C(N/N=C/c1ccc(OC(=O)c2ccco2)cc1)c1ccc[n+]([O-])c1	·	–	·	·	·
COc1cccc(CN(C(=O)COc2ccc(Cl)c(C)c2)C2CCS(=O)(=O)C2)c1 (configuration not stated)	·	–	·	·	·
CCOc1ccc(-c2c(C#N)c(N)nc3sc(C(=O)c4ccccc4)c(N)c23)cc1	–	?	–	–	?
OCCN(Cc1ccccc1)Cc1nc(CC2CC2)no1	–	–	–	–	1.7µM
O=C1CC2(CCN(C(=O)c3c(F)cccc3Cl)CC2)Oc2ccccc21	·	–	·	–	–
COc1ccc(N2CCN(C(=O)CSc3nc4[nH]ncc4c(=O)n3-c3ccc(Br)cc3)CC2)cc1	–	-63	–	?	–
O=C1C2C3C=CC(CC3)C2C(=O)N1c1ccccc1F (configuration not stated)	–	-63	–	–	–
CCC(O)(c1ccccc1)C(CN1CCOCC1)c1ccccc1 (configuration not stated)	–	–	–	?	–
Cc1ccc(/C=N/Nc2ncnc3nc[nH]c23)cc1	147	–	38	–	–
COC(=O)C1C2CC3c4[nH]c5cc(OC)ccc5c4CCN3CC2CC(OC(=O)CC(C)=O)C1OC (configuration not stated)	·	–	·	·	·
O=c1cc(CSc2n[nH]c(-c3ccncc3)n2)nc2sccn12	–	?	–	–	–
O=C1NC(=S)S/C1=C1\Sc2ccccc2N1CCCS(=O)(=O)O	–	–	–	–	7.4µM
COc1cccc(-c2nnc3sc(-c4ccccc4)nn23)c1	–	–	–	?	3.29µM
O=c1[nH]c(O)c(N=Nc2ccc(S(=O)(=O)N3CCOCC3)cc2)c(=O)[nH]1	–	?	–	–	?
Nc1scc2c(C(=O)N/N=C/c3ccc(Cl)cc3)nn(-c3ccccc3)c(=O)c12	–	?	–	?	5.22µM
CCN(C(=O)c1ccco1)c1nnc(-c2ccc(OC)cc2)s1	+	–	30	–	–
COC(=O)c1ccc(CN=C(NS(=O)(=O)c2ccccc2)c2ccccc2)cc1	·	–	·	·	·
Cc1occc1C(=O)O/N=C(\N)c1ccc(Cl)cc1	136	–	66	?	?
SMILES	Shiga inhibitor	HCMV antiviral	Cycloheximide cs	Pf growth 48h	Pf growth 96h
CCCOc1ccc(S(=O)(=O)N2CCN(C)CC2)c2ccccc12	–	-61	–	–	?
Cc1ccc(Nc2nnc(SCc3cc(=O)n4ccsc4n3)s2)c(C)c1	–	–	–	6.6µM	4.7µM
O=C1NC[C@H](CCCCN2CCN(CCC3CCCCC3)C(=O)C2=O)N(CCc2ccc(O)cc2)C1=O	·	–	·	·	·
O=c1[nH]c(=S)[nH]c(O)c1N=Nc1ccc2c(c1)OCCO2	27.4	?	23.4	–	–
O=C(NCc1ccccc1)C1C(c2ccc3c(c2)OCO3)=Nc2ccccc2N1C(=O)c1ccccc1 (configuration not stated)	·	–	·	·	·
O=c1c2sccc2nc(SCc2cc(=O)n3cc(Cl)ccc3n2)n1-c1ccc(F)cc1	–	–	–	–	?
Cc1ccc2c([N+](=O)[O-])cccc2n1	–	–	–	–	–
O=[N+]([O-])c1cccc2c(N3CCCC3)ccnc12	–	-106	21	?	–
Cc1ccc(-c2[nH]c3ccccc3c2SCCNC(=O)c2cc3ccccc3oc2=O)cc1	–	–	–	?	5.86µM

Bioassay records (PubChem)
